This is an account of results in PubChem BioAssay (NCATS).

Each structure is given as a SMILES string. Where “and” joins values, the source holds several entries; their conditions need not be identical. Equal values may be shown once. Unmarked numbers belong to inactive results. Records with an inconclusive call do not appear. Calls of active or inactive are those of the source. Unless noted, the call rests on the fitted dose curve; in most records, active means well fitted curve in the direction sought with a large enough effect; inconclusive means small, poorly fitted or top-dose-only effect, or another doubt; inactive means no such curve, though single readings can be large; an effect the other way counts as inactive or inconclusive.

Assay [1] concerns the target Tumor necrosis factor (Homo sapiens) (UniProt P01375). Nature of the assay: qHTS assay to identify small molecules that stimulate Tumor Necrosis Factor-alpha (TNF-alpha) secretion (AID 651757; active means well fitted curve in the direction sought with a large enough effect in the signal ratio; the % refers to the signal ratio; further: 0% is about no effect). The procedure, abridged:
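Using 3000 THP-1 cells per well, compounds and controls were applied for 17 hrs at 37 C. Detection followed with two labeled anti-TNF-alpha antibodies (cryptate donor, XL665 acceptor) for 3 hr at room temperature, measured by TR-FRET.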
(qHTS replaces the single test concentration by a dilution series.)

Assay [2] is described as follows: qHTS assay for environmental chemicals that activate the Aryl hydrocarbon Receptor (AhR) signaling pathway (AID 651777). Further: % of control where 0% means no effect; nearly all actives have a fitted effect of over 15% in size. Conditions: 1A2-DRE human hepatoma cells, luciferase, 24 h; activation: active compounds read high. The procedure, abridged: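 Following a 24 hr incubation with test chemicals at 37 C and 5% CO2, 1A2-DRE human hepatoma cells received One-Glo reagent; after 30 min at room temperature, luciferase output reflected CYP1A2 induction via AhR.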

Assay [3] addresses Peroxisome proliferator-activated receptor alpha (Homo sapiens) (UniProt Q07869). Nature of the assay: qHTS assay for small molecule agonists of the peroxisome proliferator-activated receptor alpha (PPARalpha) signaling pathway (AID 651778). Further: % of control where 0% means no effect. Conditions: PathHunter PPARalpha complementation, chemiluminescence, 6 h; active compounds read high. A digest of the protocol:
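Cells plated at 2,000/well and held overnight at 37 C, 5% CO2, then compound added by pin tool for 6 hr; after PathHunter detection reagent and 60 min at room temperature, chemiluminescence from enzyme complementation was read.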

Assay [4] deals with Nuclear receptor ROR-gamma (Homo sapiens) (UniProt P51449). In words: qHTS assay for small molecule antagonists of the retinoid-related orphan receptor gamma (ROR-gamma) signaling pathway (AID 651802). Further: nearly all actives have a fitted effect of over 60% in size. Further: potency means the concentration at half of the fitted maximal effect. A digest of the protocol:
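Doxycycline-induced reporter activity in engineered CHO cells (TET-inducible ROR, RORE-LUC) was measured by luminescence after 16hr compound exposure at 37C.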

Assay [5] in a line: qHTS assay for small molecule agonists of the antioxidant response element (ARE) signaling pathway measured by Nrf2-dependant transcriptional activity (AID 720636; active means well fitted curve in the direction sought with a large enough effect in the repeat runs; an effect the other way counts as inactive or inconclusive;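 further: HepG2 cells with an ARE-driven luciferase reporter; % of control where 0% means no effect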). The procedure, abridged:
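ONE-Glo luminescence, read 30 min after reagent addition at room temperature, reflected ARE reporter activity in HepG2 cells that had been incubated with compound for 16 hr at 37 C in 1% dialyzed FBS.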

Assay [6] is described as follows: qHTS assay for small molecule antagonists of the retinoid-related orphan receptor gamma (ROR-gamma) signaling pathway - cell viability counter screen (AID 720652; active means well fitted curve in the direction sought with a large enough effect in the repeat runs; an effect the other way counts as inactive or inconclusive;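 further: compound exposure lasted 16 hr before ATP read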; further: potency means the concentration at half of the fitted maximal effect). The procedure, abridged: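 ATP-based viability readout in the ROR-gamma reporter CHO cells after 16 hr compound exposure under doxycycline induction.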
A short description of assay [7]: qHTS assay for small molecule agonists of the antioxidant response element (ARE) signaling pathway measured by Nrf2-dependant transcriptional activity - cell viability counter screen (AID 720653; active means well fitted curve in the direction sought with a large enough effect in the repeat runs; an effect the other way counts as inactive or inconclusive; further: on the % scale 0 is the no-effect control and ±100 the full control effect). Conditions: ARE-bla HepG2 viability, CellTiter-Glo ATP luminescence, 16 h; active compounds read low. The procedure, abridged:
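ARE-bla HepG2 cells (2,000/well) rested 5 hrs at 37C/5% CO2, then exposed to compounds in DMSO for 16 hrs. Viability was read in the same wells as intracellular ATP by luminescence, 30 min at room temperature after reagent addition.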

Assay [8] in a line: qHTS assay for cell viability of HEK293 cells (AID 743288). Further: on the % scale 0 is the no-effect control and ±100 the full control effect; nearly all actives have a fitted effect of over 50% in size. The following applies: ATP luminescence (CellTiter-Glo), 18 h, active compounds read low. A digest of the protocol:
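Steps: plate 2,000 parental HEK293 cells per well; incubate ≥5 h, 37 C; add compounds in DMSO; incubate 18 h, 37 C; add CellTiter-Glo; wait 30 min at room temperature; read luminescence.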

Assay [9] is described as follows: qHTS assay for cell viability of the p53RE-bla HCT-116 cell line (AID 743292). Further: on the % scale 0 is the no-effect control and ±100 the full control effect; nearly all actives have a fitted effect of over 55% in size. The procedure, abridged: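 After plating at 4,000 cells per well and a 5 h rest at 37 C, HCT-116 cells carrying p53RE-bla received test chemicals in DMSO. Sixteen hours later at 37 C, CellTiter-Glo was added and luminescence recorded following 30 min at room temperature.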
Assay [10] concerns the target Nuclear receptor subfamily 1 group I member 2 (Rattus norvegicus) (UniProt Q9R1A7). Nature of the assay: qHTS assay for small molecule activators of the rat pregnane X receptor (rPXR) signaling pathway (AID 651751; call rule not given here; further: 0% is about no effect). The following applies: rPXR reporter cells, luciferase (One-Glo), 24 h.
Assay [11] in a line: qHTS assay for small molecule activators of the human pregnane X receptor (PXR) signaling pathway (AID 720659; call rule not given here; further: 0% is about no effect).
The nature of assay [12]: qHTS assay for small molecule disruptors of the mitochondrial membrane potential - 1 hr assay (AID 651754; calls by dose curve; further: nearly all actives have a fitted effect of over 35% in size; further: potency means the concentration at half of the fitted maximal effect). The procedure, abridged:
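In this qHTS format, a 1 hr compound treatment of HepG2 cells precedes Mito-MPS staining, and membrane potential is judged from aggregate (red) against monomer (green) fluorescence intensity.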

The nature of assay [13]: qHTS assay for small molecule disruptors of the mitochondrial membrane potential - 5 hr assay (AID 651755; calls by dose curve; further: on the % scale 0 is the no-effect control and ±100 the full control effect; nearly all actives have a fitted effect of over 40% in size). The procedure, abridged:
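Seed HepG2 overnight, add compound, incubate 5 hr at 37C and 5% CO2, stain 30 min with Mito-MPS, then measure monomer (490/535 nm) and aggregate (540/590 nm) fluorescence.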

A short description of assay [14]: qHTS assay to identify small molecules that stimulate interleukin-8 (IL-8) secretion (AID 651758; active means well fitted activation curve with a large enough effect in the signal ratio; the % refers to the signal ratio; further: 0% is about no effect). The procedure, abridged: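 Quantitative HTS in THP-1 monocytic cells at 2000 cells per well, with 16 hrs compound incubation at 37 C. IL-8 in the medium was then quantified by HTRF immunoassay, read after 1-3 hrs at room temperature.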

Nuclear receptor subfamily 1 group I member 2 (Rattus norvegicus), sequence (Q9R1A7 whole entry, looked up): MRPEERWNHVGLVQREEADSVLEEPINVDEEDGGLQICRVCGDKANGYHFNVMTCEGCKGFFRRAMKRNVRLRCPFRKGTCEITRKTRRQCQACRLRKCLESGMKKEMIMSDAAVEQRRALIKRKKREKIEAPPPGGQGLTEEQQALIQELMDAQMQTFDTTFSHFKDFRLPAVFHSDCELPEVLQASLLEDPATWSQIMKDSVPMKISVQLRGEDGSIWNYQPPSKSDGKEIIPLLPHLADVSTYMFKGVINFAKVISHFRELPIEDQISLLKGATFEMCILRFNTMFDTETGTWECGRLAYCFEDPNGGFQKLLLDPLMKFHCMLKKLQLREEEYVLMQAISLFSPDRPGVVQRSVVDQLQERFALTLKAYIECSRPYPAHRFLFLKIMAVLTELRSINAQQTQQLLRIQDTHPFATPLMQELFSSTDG
Nuclear receptor ROR-gamma (Homo sapiens), sequence (P51449 whole entry, looked up): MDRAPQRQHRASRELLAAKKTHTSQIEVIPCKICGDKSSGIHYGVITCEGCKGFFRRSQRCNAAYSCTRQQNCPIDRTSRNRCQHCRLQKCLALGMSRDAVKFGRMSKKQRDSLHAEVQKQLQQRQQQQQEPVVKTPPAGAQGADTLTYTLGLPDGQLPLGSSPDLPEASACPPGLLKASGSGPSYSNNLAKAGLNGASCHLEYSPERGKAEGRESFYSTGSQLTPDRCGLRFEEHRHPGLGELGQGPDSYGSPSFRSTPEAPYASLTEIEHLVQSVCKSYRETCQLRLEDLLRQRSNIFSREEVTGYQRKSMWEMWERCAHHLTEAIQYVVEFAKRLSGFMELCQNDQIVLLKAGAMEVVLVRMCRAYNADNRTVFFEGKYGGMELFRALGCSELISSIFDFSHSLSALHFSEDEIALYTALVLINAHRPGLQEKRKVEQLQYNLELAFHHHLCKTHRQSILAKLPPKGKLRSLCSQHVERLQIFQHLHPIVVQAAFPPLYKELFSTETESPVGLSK
Peroxisome proliferator-activated receptor alpha (Homo sapiens), sequence (Q07869 whole entry, looked up): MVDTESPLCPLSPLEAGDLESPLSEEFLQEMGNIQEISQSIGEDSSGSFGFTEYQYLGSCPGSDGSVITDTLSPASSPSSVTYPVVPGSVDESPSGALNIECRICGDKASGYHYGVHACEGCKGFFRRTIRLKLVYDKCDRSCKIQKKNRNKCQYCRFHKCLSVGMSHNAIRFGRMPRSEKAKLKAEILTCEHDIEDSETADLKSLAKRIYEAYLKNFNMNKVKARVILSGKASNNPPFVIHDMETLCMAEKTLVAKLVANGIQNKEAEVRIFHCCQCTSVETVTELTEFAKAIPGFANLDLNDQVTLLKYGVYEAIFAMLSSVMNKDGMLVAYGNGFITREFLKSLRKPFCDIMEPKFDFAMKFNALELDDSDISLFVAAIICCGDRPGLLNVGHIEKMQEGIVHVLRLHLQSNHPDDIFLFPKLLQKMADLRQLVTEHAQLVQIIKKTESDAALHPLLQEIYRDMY
Tumor necrosis factor (Homo sapiens), sequence (P01375 whole entry, looked up): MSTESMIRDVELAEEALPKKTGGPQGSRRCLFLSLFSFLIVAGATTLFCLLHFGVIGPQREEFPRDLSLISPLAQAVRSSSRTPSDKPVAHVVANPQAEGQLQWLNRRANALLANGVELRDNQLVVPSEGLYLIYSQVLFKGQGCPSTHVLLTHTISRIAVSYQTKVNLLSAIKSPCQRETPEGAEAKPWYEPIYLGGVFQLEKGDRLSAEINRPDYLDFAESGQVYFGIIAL

Consider `O=Cc1c(Cl)cccc1Cl`, for which the Potency entry in assay [1], in assay [6] and in assay [9] was “inactive” in each case. The activation in assay [2] is 1.15%. For the same compound, the max response was 25.1% in [3], 11.9% in [7], -9.95% in assay [8] and 8% in assay [10]. Besides, the Potency in assay [4] was 16.8 µM (active). In addition, the compound was called inactive in assay [5].

For `CCCCC/C=C/C=C/C=O`, the Potency result in assay [1] and in [9] was “inactive” in each case. Also, the activation in assay [2] was 0.997% and -0.836%. In addition, the max response was -2.99% and -1.24% in [3]; -0.854% and -5.85% in assay [7]; -1.02% in assay [8]; 5.82% and -4.16% in assay [10]. In addition, the figures for the Potency in assay [4] and in assay [6] were 33.5 µM (active) and 23.7 µM (active), respectively. Also, the outcome in [5] and in assay [11] was inactive.

For `C=C(C)C1CC=C(C)C(OC(C)=O)C1` (stereo not drawn), the Potency result in assay [12], in [13], in assay [1], in [14], in assay [4] and in [6] was “inactive” throughout. The Potency result in assay [9] was “inactive”. Besides, the activation in [2] is 0.261%. The values for the max response in assay [3], in assay [7] and in [8] were -3.58%, 1.71% and 1.89%, respectively. In addition, the outcome in assay [5] and in assay [11] was inactive.

On to `Clc1ccc(Cl)c(Cl)c1Cl`, for which the Potency result in assay [1], in [4], in [6] and in assay [9] was “inactive” each time. In addition, the activation in assay [2] was 0.208% and -1.37%. The max response was -7.17% and 0.0854% in assay [3]; 13.5% and -3.85% in assay [7]; 5.4% and -1.16% in assay [8]; -5.98% and -1.32% in assay [10]. In addition, the outcome in assay [5] and in assay [11] was inactive.

On to `CCC(C)=O`, for which the Potency entry in [1], in assay [4], in assay [6] and in assay [9] was “inactive” in each case. For the same compound, the activation in assay [2] is -0.131%. Besides, the max response in assay [3] is -7.5%; in assay [7], -4.32%; in assay [8], 4.69%; in [10] it was 4.73%. Besides, the compound was called inactive in assay [5] and in assay [11].

Consider `COc1ccc(N)c(OC)c1`, for which the Potency in assay [12] is 37.6 µM (active). Also, the activation in assay [2] was 3.03%. Besides, the max response in [3] was 4.7%; in assay [7] it was 4.1%; in assay [8], 1.67%. Further, the Potency result in assay [4], in [6] and in [9] was “inactive” in each case. In addition, the result in assay [5] was inactive.

In the case of `O=C1CCC(=O)O1`, the Potency result in [1], in [4], in assay [6] and in assay [9] was “inactive” each time. Moreover, the activation in assay [2] was -1.39%. The compound was called inactive in assay [5] and in assay [11]. For the same compound, the max response in assay [7] was -3.63%; in [8], -3.25%; in assay [10], -4.75%.

As for `O=[N+]([O-])c1ccc2nc[nH]c2c1`, the max response is -4.28% in assay [3], -5.47% in assay [7], 3.84% in assay [8] and -0.905% in assay [10]. Moreover, the Potency entry in [4], in assay [6] and in assay [9] was “inactive” throughout. The compound was classed as inactive in assay [5] and in [11].

Turning to `O=C(O)CN(CC(=O)O)CC(=O)O`, the Potency result in [1], in [4], in [6] and in assay [9] was “inactive” throughout. In addition, the result in assay [5] and in [11] was inactive. Besides, the max response in assay [7] is -26.1% and -5.78% and 9.03%; in assay [8], 8.87% and -10.3% and 10.6%.

Take `C=CCCCC`: the Potency result in assay [1], in [4], in assay [6] and in assay [9] was “inactive” in each case. For the same compound, the activation in assay [2] is 0.475%. The max response in assay [3] is -2.42%; in assay [7], -4.9%; in assay [8] it was 3.02%; in assay [10], 0.496%. The compound was called inactive in assay [5] and in assay [11].

For `C=CCCCCCCC=C`, the Potency entry in assay [12], in [13], in [1], in assay [4] and in assay [9] was “inactive” throughout. The activation in assay [2] was 0.475%. In addition, the results for the max response in assay [3], in assay [7] and in assay [8] were 4.13%, 5.83% and 3%, respectively. Moreover, the call in assay [5] was inactive.
